# Experimental data: paper PMC7862700, “An all-to-all approach to the identification of sequence-specific readers for epigenetic DNA modifications on cytosine”
# Assays:
# Assay in all cases: DAPPL (digital affinity profiling via proximity ligation, sequencing); 10 mM Tris-HCl pH 7.5, 50 mM NaCl, 1 mM DTT, 4% glycerol, room temperature, 30 min; GST-TFs on glutathione beads, 16-mer random dsDNA library, 0.1% formaldehyde crosslink after washing; high values mean tight binding
# [1] = biological target: T1, FLI1 (Homo sapiens, UniProt Q01543 1-452); details: protein: recombinant; tags: N-terminal GST; dsDNA, one strand shown
# T1 sequence: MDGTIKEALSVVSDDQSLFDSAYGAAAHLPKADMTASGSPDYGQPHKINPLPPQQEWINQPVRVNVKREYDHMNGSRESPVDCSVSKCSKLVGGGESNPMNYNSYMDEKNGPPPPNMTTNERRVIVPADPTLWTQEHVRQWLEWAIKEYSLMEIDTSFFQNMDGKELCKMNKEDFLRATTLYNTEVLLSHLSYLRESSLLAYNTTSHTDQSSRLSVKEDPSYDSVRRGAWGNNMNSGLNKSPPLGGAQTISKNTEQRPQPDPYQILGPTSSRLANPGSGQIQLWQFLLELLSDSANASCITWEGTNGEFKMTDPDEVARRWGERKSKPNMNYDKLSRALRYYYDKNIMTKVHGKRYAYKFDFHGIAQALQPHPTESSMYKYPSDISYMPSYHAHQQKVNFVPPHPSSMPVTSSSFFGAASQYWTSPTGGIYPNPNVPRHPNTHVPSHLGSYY
# Method in brief: (§1)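 Beads coated with glutathione captured GST-fused human transcription factors that had been expressed in yeast, and the factors were then given DNA barcodes and pooled with a tag-only sample. The pools were incubated with 200 nmole of a random double-stranded 16-mer DNA library in Tris/NaCl/DTT/glycerol buffer for 30 min at room temperature, washed, crosslinked with 0.1% formaldehyde and proximity-ligated with BsaI/T4 ligase at 37 °C for 1 h. PCR amplification and Illumina NextSeq500 sequencing came last. Binding signal is each hexamer's read frequency for a factor divided by its frequency for the tag-only sample.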
# [2] = biological target: T2, ELK1 (Homo sapiens, UniProt P19419 1-428); details: protein: recombinant; tags: N-terminal GST; dsDNA, one strand shown
# T2 sequence: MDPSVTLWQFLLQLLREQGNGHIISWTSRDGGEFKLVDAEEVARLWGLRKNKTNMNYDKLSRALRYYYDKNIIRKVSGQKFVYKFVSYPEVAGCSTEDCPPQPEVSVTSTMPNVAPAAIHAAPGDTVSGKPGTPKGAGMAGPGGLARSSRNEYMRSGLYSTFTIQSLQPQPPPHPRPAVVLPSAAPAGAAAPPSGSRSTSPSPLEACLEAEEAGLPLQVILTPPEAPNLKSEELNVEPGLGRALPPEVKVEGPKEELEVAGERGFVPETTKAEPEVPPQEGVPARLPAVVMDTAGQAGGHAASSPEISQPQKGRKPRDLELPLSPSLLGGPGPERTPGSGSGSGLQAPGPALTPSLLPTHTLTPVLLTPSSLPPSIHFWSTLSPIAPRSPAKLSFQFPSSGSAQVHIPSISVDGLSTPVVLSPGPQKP
# Method in brief: as §1
# [3] = biological target: T3, GABPA (Homo sapiens, UniProt Q06546 1-454); details: protein: recombinant; tags: N-terminal GST; dsDNA, one strand shown
# T3 sequence: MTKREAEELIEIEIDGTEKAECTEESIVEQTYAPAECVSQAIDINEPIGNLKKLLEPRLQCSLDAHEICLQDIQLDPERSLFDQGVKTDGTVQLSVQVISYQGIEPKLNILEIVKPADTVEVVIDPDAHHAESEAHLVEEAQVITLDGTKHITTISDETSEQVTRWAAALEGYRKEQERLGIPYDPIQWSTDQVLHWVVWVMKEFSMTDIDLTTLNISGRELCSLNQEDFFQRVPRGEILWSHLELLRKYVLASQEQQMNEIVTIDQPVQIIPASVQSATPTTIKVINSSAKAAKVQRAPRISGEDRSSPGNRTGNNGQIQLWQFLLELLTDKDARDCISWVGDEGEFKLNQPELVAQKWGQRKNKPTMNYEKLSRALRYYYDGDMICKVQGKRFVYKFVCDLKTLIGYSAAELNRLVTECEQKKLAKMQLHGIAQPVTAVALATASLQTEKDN
# Method in brief: as §1
# [4] = biological target: T4, ERG (Homo sapiens, UniProt P11308 1-479); details: protein: recombinant; tags: N-terminal GST; dsDNA, one strand shown
# T4 sequence: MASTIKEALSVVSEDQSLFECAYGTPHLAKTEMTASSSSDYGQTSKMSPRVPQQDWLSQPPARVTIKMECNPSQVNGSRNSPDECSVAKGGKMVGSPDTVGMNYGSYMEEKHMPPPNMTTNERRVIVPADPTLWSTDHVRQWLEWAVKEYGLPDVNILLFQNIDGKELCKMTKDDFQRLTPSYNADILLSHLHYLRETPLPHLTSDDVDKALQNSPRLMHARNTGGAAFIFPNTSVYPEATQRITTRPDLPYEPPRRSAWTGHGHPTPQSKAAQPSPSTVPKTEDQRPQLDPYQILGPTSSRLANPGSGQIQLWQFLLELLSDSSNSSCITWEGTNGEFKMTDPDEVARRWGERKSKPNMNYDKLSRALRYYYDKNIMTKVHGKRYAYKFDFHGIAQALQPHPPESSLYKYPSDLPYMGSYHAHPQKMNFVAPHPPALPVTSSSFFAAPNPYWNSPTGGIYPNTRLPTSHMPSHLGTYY
# Method in brief: as §1
# [5] = biological target: ELF1 (Homo sapiens, UniProt P32519 1-619); details: protein: recombinant; tags: N-terminal GST; dsDNA, one strand shown
# ELF1, sequence (P32519 whole entry): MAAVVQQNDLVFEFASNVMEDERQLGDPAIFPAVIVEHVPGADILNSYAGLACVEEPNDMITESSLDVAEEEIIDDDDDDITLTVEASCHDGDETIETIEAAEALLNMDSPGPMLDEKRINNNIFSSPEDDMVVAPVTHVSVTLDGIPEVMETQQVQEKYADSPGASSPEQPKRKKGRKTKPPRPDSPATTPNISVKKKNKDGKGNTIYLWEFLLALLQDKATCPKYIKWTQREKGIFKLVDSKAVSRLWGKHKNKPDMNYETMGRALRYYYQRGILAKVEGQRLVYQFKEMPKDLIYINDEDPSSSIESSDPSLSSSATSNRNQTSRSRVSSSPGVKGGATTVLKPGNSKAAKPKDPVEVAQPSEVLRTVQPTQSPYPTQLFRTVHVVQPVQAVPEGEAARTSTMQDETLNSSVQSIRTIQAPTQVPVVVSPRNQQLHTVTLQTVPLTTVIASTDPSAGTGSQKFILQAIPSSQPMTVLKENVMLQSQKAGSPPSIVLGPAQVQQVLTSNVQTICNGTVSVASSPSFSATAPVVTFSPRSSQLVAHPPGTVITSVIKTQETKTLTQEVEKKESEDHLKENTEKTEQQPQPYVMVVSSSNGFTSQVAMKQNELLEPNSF
# Method in brief: as §1
# [6] = biological target: T5, EHF (Homo sapiens, UniProt Q9NZC4 1-300); details: protein: recombinant; tags: N-terminal GST; dsDNA, one strand shown
# T5 sequence: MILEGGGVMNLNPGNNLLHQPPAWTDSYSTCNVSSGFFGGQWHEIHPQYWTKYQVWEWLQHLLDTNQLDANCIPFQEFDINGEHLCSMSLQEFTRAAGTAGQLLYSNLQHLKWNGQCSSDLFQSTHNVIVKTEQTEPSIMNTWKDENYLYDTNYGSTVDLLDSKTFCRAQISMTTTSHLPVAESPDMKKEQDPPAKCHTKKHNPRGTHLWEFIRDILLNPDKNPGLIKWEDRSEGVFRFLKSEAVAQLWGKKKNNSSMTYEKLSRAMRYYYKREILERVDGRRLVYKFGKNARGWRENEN
# Method in brief: as §1
# [7] = biological target: SPI1 (Homo sapiens, UniProt P17947 1-270); details: protein: recombinant; tags: N-terminal GST; dsDNA, one strand shown
# Method in brief: as §1
# [8] = biological target: SPIB (Homo sapiens, UniProt Q01892 1-262); details: protein: recombinant; tags: N-terminal GST; dsDNA, one strand shown
# SPIB, sequence (Q01892 whole entry): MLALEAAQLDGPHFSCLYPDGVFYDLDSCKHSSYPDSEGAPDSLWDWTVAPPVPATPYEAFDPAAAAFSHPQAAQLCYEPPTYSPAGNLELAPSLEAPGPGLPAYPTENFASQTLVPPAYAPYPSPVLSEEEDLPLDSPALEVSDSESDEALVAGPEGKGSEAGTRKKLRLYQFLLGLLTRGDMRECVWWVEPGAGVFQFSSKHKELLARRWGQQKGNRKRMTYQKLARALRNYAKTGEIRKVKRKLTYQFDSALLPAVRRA
# Method in brief: as §1
# [9] = biological target: T6, ELK3 (Homo sapiens, UniProt P41970 1-407); details: protein: recombinant; tags: N-terminal GST; dsDNA, one strand shown
# T6 sequence: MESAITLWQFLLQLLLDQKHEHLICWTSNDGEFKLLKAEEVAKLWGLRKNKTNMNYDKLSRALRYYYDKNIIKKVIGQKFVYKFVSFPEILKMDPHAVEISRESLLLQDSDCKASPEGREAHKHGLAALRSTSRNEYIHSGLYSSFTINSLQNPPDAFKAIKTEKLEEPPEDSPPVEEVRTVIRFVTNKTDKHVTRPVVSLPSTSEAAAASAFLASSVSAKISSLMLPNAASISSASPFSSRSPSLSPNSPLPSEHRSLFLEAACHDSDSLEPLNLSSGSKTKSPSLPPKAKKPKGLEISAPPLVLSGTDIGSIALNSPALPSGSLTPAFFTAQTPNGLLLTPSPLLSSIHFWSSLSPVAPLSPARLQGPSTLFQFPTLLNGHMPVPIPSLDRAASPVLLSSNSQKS
# Method in brief: as §1
# [10] = biological target: T7, FEV (Homo sapiens, UniProt Q99581 1-238); details: protein: recombinant; tags: N-terminal GST; dsDNA, one strand shown
# T7 sequence: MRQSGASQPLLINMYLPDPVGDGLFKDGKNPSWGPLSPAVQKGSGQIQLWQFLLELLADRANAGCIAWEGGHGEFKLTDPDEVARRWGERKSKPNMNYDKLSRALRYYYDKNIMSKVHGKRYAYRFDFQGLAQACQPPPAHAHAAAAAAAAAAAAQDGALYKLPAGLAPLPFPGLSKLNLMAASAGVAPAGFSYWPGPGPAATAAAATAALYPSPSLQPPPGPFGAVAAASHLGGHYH
# Method in brief: as §1
# [11] = biological target: ETV5 (Homo sapiens, UniProt P41161 1-510); details: protein: recombinant; tags: N-terminal GST; dsDNA, one strand shown
# ETV5, sequence (P41161 whole entry): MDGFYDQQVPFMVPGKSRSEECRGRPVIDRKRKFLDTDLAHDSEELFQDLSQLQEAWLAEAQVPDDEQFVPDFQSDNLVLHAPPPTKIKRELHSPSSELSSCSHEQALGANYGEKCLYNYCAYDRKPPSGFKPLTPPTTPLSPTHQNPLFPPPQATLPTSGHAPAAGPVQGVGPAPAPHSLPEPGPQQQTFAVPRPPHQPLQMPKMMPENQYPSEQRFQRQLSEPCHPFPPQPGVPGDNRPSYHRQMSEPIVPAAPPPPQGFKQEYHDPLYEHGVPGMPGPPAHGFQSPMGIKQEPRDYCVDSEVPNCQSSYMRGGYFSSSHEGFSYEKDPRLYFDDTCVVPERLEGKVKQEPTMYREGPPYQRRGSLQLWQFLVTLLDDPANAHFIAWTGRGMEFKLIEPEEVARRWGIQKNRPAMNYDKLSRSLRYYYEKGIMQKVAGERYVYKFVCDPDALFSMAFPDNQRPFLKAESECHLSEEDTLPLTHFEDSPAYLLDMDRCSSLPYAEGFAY
# Method in brief: as §1
# [12] = biological target: HSF1 (Homo sapiens, UniProt Q00613 1-529); details: protein: recombinant; tags: N-terminal GST; chain copies: 3; dsDNA, one strand shown
# HSF1, sequence (Q00613 whole entry): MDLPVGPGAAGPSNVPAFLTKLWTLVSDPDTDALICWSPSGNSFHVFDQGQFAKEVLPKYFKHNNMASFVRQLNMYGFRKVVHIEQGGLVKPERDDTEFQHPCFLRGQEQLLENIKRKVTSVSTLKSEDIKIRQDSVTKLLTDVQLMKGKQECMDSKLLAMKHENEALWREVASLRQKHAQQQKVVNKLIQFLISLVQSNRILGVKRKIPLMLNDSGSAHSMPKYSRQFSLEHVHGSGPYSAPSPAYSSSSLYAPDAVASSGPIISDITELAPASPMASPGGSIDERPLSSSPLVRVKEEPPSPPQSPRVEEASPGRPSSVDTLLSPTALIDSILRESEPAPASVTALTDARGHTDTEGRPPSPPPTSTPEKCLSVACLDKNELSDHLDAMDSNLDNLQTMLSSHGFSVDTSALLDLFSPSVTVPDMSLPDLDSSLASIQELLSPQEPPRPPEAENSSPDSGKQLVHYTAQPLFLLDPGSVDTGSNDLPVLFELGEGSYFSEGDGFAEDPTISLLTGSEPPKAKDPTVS
# Method in brief: as §1
# [13] = biological target: T8, SPIC (Homo sapiens, UniProt Q8N5J4 1-248); details: protein: recombinant; tags: N-terminal GST; dsDNA, one strand shown
# T8 sequence: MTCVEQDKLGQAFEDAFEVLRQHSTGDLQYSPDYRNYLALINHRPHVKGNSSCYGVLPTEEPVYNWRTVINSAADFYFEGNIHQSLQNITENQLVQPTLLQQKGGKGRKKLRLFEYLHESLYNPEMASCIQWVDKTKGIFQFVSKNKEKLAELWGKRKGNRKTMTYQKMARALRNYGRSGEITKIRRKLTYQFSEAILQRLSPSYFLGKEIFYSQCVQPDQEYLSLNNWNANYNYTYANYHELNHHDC
# Method in brief: as §1
# [14] = biological target: ELF4 (Homo sapiens, UniProt Q99607 1-663); details: protein: recombinant; tags: N-terminal GST; dsDNA, one strand shown
# ELF4, sequence (Q99607 whole entry): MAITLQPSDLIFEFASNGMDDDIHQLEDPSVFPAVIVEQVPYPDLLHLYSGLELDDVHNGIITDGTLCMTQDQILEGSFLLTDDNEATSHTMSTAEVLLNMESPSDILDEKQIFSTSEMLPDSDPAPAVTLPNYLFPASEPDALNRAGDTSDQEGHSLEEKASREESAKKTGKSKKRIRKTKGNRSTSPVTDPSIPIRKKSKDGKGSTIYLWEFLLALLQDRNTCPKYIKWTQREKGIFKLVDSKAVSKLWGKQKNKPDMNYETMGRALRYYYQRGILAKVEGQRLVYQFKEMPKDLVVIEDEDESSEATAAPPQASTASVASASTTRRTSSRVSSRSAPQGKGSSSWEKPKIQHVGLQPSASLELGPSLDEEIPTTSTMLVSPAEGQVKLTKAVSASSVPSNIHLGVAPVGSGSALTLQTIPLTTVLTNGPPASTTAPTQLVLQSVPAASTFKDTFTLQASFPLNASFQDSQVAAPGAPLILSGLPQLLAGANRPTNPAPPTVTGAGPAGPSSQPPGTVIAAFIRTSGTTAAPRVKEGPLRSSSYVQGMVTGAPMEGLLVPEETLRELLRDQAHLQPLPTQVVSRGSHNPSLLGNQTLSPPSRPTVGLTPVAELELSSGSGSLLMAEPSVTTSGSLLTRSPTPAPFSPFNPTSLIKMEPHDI
# Method in brief: as §1
# [15] = biological target: T9, ELK4 (Homo sapiens, UniProt P28324-2 1-405); details: protein: recombinant; tags: N-terminal GST; dsDNA, one strand shown
# T9 sequence: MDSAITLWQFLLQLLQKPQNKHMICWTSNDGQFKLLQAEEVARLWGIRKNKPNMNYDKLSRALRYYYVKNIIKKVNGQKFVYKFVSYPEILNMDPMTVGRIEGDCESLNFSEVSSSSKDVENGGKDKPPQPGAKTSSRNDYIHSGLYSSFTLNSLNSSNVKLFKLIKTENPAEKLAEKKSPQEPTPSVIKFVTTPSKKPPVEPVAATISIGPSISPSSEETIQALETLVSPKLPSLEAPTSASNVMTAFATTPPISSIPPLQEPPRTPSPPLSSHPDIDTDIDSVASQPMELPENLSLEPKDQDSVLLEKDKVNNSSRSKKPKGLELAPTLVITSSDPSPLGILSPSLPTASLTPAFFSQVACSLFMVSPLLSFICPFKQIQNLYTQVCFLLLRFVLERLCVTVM
# Method in brief: as §1
# [16] = biological target: T10, ETV2 (Homo sapiens, UniProt O00321 1-342); details: protein: recombinant; tags: N-terminal GST; dsDNA, one strand shown
# T10 sequence: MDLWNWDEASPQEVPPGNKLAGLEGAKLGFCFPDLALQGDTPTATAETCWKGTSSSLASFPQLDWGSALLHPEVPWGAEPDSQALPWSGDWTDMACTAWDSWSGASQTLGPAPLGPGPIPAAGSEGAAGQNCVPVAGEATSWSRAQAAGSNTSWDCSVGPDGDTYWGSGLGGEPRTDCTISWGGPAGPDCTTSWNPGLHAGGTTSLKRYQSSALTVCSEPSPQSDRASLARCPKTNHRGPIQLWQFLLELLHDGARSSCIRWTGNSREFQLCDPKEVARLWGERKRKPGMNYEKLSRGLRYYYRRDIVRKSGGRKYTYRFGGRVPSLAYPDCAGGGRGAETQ
# Method in brief: as §1
# [17] = biological target: T11, ELF3 (Homo sapiens, UniProt P78545 1-371); details: protein: recombinant; tags: N-terminal GST; dsDNA, one strand shown
# T11 sequence: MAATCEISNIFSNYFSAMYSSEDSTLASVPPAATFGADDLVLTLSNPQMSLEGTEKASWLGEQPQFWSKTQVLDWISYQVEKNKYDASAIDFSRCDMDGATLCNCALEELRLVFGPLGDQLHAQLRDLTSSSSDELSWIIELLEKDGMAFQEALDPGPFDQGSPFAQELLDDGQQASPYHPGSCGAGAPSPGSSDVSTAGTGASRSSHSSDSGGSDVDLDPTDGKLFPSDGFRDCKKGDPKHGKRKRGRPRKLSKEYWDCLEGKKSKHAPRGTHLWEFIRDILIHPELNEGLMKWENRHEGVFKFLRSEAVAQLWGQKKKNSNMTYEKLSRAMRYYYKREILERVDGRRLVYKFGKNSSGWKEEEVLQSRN
# Method in brief: as §1
# [18] = biological target: CRX (Homo sapiens, UniProt O43186 1-299); details: protein: recombinant; tags: N-terminal GST; dsDNA, one strand shown
# CRX, sequence (O43186 whole entry): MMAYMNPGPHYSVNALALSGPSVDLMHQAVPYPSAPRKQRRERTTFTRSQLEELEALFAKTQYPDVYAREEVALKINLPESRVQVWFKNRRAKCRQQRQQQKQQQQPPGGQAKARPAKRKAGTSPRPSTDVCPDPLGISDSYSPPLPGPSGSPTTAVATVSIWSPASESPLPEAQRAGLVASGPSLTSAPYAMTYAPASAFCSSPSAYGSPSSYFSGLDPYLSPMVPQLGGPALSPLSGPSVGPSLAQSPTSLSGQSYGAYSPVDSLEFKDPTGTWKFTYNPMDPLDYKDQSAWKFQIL
# Method in brief: as §1
# [19] = biological target: ETV1 (Homo sapiens, UniProt P50549 1-477); details: protein: recombinant; tags: N-terminal GST; dsDNA, one strand shown
# ETV1, sequence (P50549 whole entry): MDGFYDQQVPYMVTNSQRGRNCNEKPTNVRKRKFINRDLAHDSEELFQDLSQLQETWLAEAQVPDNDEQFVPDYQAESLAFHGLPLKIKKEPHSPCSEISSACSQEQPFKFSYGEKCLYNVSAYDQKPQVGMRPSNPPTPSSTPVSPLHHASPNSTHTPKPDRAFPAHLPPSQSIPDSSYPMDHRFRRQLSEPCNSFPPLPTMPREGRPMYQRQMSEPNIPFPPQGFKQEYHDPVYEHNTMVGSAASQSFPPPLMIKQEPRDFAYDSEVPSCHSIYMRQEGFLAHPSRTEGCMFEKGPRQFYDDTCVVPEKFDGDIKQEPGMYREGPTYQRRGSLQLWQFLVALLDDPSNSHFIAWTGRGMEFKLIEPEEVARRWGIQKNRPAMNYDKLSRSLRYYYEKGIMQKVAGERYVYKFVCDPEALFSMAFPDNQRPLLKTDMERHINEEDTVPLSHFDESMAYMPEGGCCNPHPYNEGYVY
# Method in brief: as §1
sequence,measurement,setting,value
ATTTAA,binding signal,[1],"1.24 fold enrichment (6-mer frequency, TF over GST control)"
same,binding signal,[2],"1.12 fold enrichment (6-mer frequency, TF over GST control)"
same,binding signal,[3],"1.14 fold enrichment (6-mer frequency, TF over GST control)"
same,binding signal,[4],"1.14 fold enrichment (6-mer frequency, TF over GST control)"
same,binding signal,[5],"1.22 fold enrichment (6-mer frequency, TF over GST control)"
same,binding signal,[6],"1.2 fold enrichment (6-mer frequency, TF over GST control)"
same,binding signal,[7],"1.16 fold enrichment (6-mer frequency, TF over GST control)"
same,binding signal,[8],"1.15 fold enrichment (6-mer frequency, TF over GST control)"
same,binding signal,[9],"1.28 fold enrichment (6-mer frequency, TF over GST control)"
same,binding signal,[10],"1.14 fold enrichment (6-mer frequency, TF over GST control)"
same,binding signal,[11],"1.24 fold enrichment (6-mer frequency, TF over GST control)"
same,binding signal,[12],"1.62 fold enrichment (6-mer frequency, TF over GST control)"
same,binding signal,[13],"1.22 fold enrichment (6-mer frequency, TF over GST control)"
same,binding signal,[14],"1.13 fold enrichment (6-mer frequency, TF over GST control)"
same,binding signal,[15],"1.18 fold enrichment (6-mer frequency, TF over GST control)"
same,binding signal,[16],"1.17 fold enrichment (6-mer frequency, TF over GST control)"
same,binding signal,[17],"1.11 fold enrichment (6-mer frequency, TF over GST control)"
same,binding signal,[18],"2.38 fold enrichment (6-mer frequency, TF over GST control)"
same,binding signal,[19],"1.14 fold enrichment (6-mer frequency, TF over GST control)"
